Measured values as given in the antibiotic and cytotoxicity screens of Wong et al. (2023).
The whole screen tested about 39,000 compounds, of which about 3,300 (8.5%) were called active. The sample as a whole holds a higher share of actives than the screen did.

test system: HepG2; assay: cytotoxicity call (relative viability < 0.9); details: 10 µM

Structure (SMILES) | cytotoxicity call
C[C@@H]1CN([C@H](C)CO)C(=O)Cc2cc(N(C)C)ccc2O[C@H]1CN(C)S(=O)(=O)c1ccc(Cl)cc1 | inactive
C[C@H]1CN([C@@H](C)CO)C(=O)c2cc(NS(=O)(=O)c3cn(C)cn3)ccc2O[C@H]1CN(C)CC1CC1 | inactive
C=CC[C@H](CC(=O)NCCO)C(=O)N[C@@H](COC(=O)[C@@H](CC=C)CC(=O)OC(C)(C)C)Cc1ccccc1 | inactive
C[C@H](CO)N1C[C@H](C)[C@@H](CN(C)C(=O)Nc2ccc(C(F)(F)F)cc2)Oc2ccc(NC(=O)Cn3cnnn3)cc2CC1=O | inactive
O=C(CCCCCCC(=O)Nc1ccc([C@H]2O[C@@H](CSc3nc4ccccc4o3)C[C@H](c3ccccc3)O2)cc1)NO | active
C[C@@H]1CCCCO[C@@H](CN(C)Cc2ccc(Cl)c(Cl)c2)[C@H](C)CN([C@H](C)CO)C(=O)c2cc(NC(=O)Nc3ccc(C(F)(F)F)cc3)ccc2O1 | inactive
C[C@@H]1CN([C@@H](C)CO)S(=O)(=O)c2ccc(C#CC3(O)CCCC3)cc2O[C@H]1CN(C)C(=O)c1ccccc1 | inactive
C[C@H](CO)N1C[C@H](C)[C@@H](CN(C)S(=O)(=O)c2cn(C)cn2)Oc2c(NS(=O)(=O)c3ccc(Cl)cc3)cccc2C1=O | inactive
COc1ccc(CN(C)C[C@H]2OCCCC[C@H](C)Oc3ccc(NC(=O)Nc4ccc5c(c4)OCO5)cc3C(=O)N([C@H](C)CO)C[C@H]2C)cc1 | inactive
CC(=O)N1[C@@H](CO)[C@H](c2ccccc2)[C@@H]1CNC(=O)CN1CCOCC1 | inactive
CC(C)OC(=O)[C@H](C)N[P@](=O)(OC[C@H]1O[C@@H](n2ccc(=O)[nH]c2=O)[C@@](C)(O)[C@@H]1O)Oc1ccccc1 | inactive
C[C@@H]1CCCCO[C@@H](CN(C)S(=O)(=O)c2ccc(F)cc2)[C@@H](C)CN([C@H](C)CO)C(=O)c2cc(NC(=O)Nc3ccc4c(c3)OCO4)ccc2O1 | inactive
C[C@@H]1CN([C@@H](C)CO)C(=O)c2cc(NC(=O)Nc3cccc4ccccc34)ccc2O[C@@H]1CN(C)CC1CCCCC1 | inactive
N=C(NO)C(=O)Nc1ccccc1 | inactive
C[C@@H]1CN([C@@H](C)CO)C(=O)c2cccc(NC(=O)Nc3ccccc3)c2O[C@@H]1CN(C)C(=O)Nc1ccc(C(F)(F)F)cc1 | inactive
O=c1[nH]c(=O)n([C@H]2C[C@H](O)[C@@H](CO)O2)cc1C(F)(F)F | active
CN(C)CC(=O)N[C@H]1CC[C@@H](CCn2cc(CN(C)C)nn2)O[C@H]1CO | inactive
Cc1c(-c2ccccc2)n(C[C@@H](O)CN)c2ccccc12 | active
C[C@H](CO)N1C[C@H](C)[C@H](CN(C)Cc2ccc(Cl)c(Cl)c2)Oc2ccc(NS(=O)(=O)c3ccc(Cl)cc3)cc2C1=O | active
C[C@@H]1CN([C@H](C)CO)C(=O)Cc2cc(NC(=O)Nc3ccc(F)cc3)ccc2O[C@@H]1CN(C)Cc1ccc(C(F)(F)F)cc1 | active
C[C@@H]1CCCCO[C@@H](CN(C)C(=O)Nc2ccc(C(F)(F)F)cc2)[C@H](C)CN([C@H](C)CO)C(=O)c2cc(NS(=O)(=O)c3ccc(F)cc3)ccc2O1 | inactive
CS(=O)(=O)O.OC(CCN1CCCCC1)(c1ccccc1)c1ccccc1 | inactive
C[C@@H]1CCCCO[C@@H](CN(C)Cc2ccc3c(c2)OCO3)[C@H](C)CN([C@H](C)CO)C(=O)c2cc(NC(=O)Nc3cccc4ccccc34)ccc2O1 | active
COc1ccc(CN(C)C[C@@H]2OCCCC[C@@H](C)Oc3ccc(NC(=O)CCCCCC(=O)Nc4ccccc4N)cc3C(=O)N([C@H](C)CO)C[C@@H]2C)cc1 | inactive

Structure (SMILES) | cytotoxicity call
C[C@@H]1CN([C@@H](C)CO)C(=O)c2cc(NC(=O)Nc3ccc(F)cc3)ccc2O[C@H]1CN(C)Cc1ccc(C(F)(F)F)cc1 | active
O=C(O)CN1CCCCC1=O | inactive
Cc1ccc(S(=O)(=O)Nc2ccc3c(c2)CC(=O)N([C@@H](C)CO)C[C@@H](C)[C@@H](CN(C)Cc2ccc(Cl)c(Cl)c2)O3)cc1 | active
CCC(=O)NCc1nn(C)c2c1COCC2 | inactive
Cc1ccc(S(=O)(=O)N(C)C[C@H]2Oc3cc(C#Cc4ccccc4)ccc3S(=O)(=O)N([C@H](C)CO)C[C@H]2C)cc1 | inactive
O=C(O)c1ccccc1Nc1cccc(C(F)(F)F)c1 | inactive
N[C@H](C(=O)O)c1cc(O)cc(O)c1 | inactive
CC(C)C[C@H](NC(=O)[C@H](CCc1ccccc1)NC(=O)CN1CCOCC1)C(=O)N[C@@H](Cc1ccccc1)C(=O)N[C@@H](CC(C)C)C(=O)[C@@]1(C)CO1 | active
C[C@@H]1CN([C@H](C)CO)C(=O)Cc2cc(NC(=O)Cc3ccccc3)ccc2O[C@H]1CN(C)Cc1ccc(Oc2ccccc2)cc1 | inactive
CCC(=O)N(C)C[C@H]1Oc2ncc(C#C[C@H](C)O)cc2C(=O)N([C@H](C)CO)C[C@H]1C | inactive
C[C@H]1CCCCO[C@@H](CN(C)C(=O)Nc2cccc3ccccc23)[C@@H](C)CN([C@@H](C)CO)C(=O)c2cc(NS(C)(=O)=O)ccc2O1 | inactive
COC(=O)C(CC#Cc1ccc2c(c1)[C@]1(C(=O)N2)[C@H](c2ccccc2OCCO)N2[C@H](c3ccccc3)[C@H](c3ccccc3)OC(=O)[C@H]2[C@@H]1C(=O)N1CCc2cc(OC)c(OC)cc2C1)C(=O)OC | inactive
C[C@H]1CN([C@@H](C)CO)C(=O)c2c(c3ccccc3n2C)-c2ccccc2CO[C@H]1CN(C)Cc1ccc2c(c1)OCCN2C | inactive
C[C@@H]1CN([C@@H](C)CO)C(=O)c2cc(NC(=O)Nc3ccccc3)ccc2O[C@@H](C)CCCCO[C@H]1CN(C)S(=O)(=O)c1cccc(F)c1 | inactive
COc1cc2nc(N(C)CCCNC(=O)C3CCCO3)nc(N)c2cc1OC.Cl (configuration not stated) | inactive
O=c1nc[nH]c2ncccc12 | inactive
COc1ccc(CNC(=O)C[C@@H]2CC[C@H]3[C@@H](COC[C@H](O)CN3S(=O)(=O)c3ccc(OC)cc3)O2)cc1 | inactive
COc1ccc(CN(C)C[C@@H]2Oc3c(NC(=O)c4cnccn4)cccc3C(=O)N([C@@H](C)CO)C[C@H]2C)cc1 | inactive
C[C@@H]1CN([C@@H](C)CO)S(=O)(=O)c2ccc(C#Cc3ccccc3F)cc2O[C@@H]1CN(C)C(=O)c1ccc2c(c1)OCO2 | active
C[C@@H]1CN([C@H](C)CO)C(=O)c2cc(NC(=O)C3CC3)ccc2O[C@H]1CN(C)S(=O)(=O)c1cn(C)cn1 | inactive
C[C@@H]1CCCCO[C@@H](CN(C)Cc2ccc3c(c2)OCO3)[C@@H](C)CN([C@@H](C)CO)C(=O)c2cc(NC(=O)Nc3ccccc3)ccc2O1 | active
C[C@H]1CN([C@@H](C)CO)C(=O)c2cc(NC(=O)Nc3cccc4ccccc34)ccc2O[C@@H]1CN(C)Cc1ccc(Oc2ccccc2)cc1 | active
C[C@H](CO)N1C[C@H](C)[C@H](CN(C)Cc2ccccc2)Oc2ccc(NC(=O)Nc3cccc4ccccc34)cc2CC1=O | active
CC1CCC(NC(=O)N(CCCl)[NH2+][O-])CC1 (configuration not stated) | inactive

Structure (SMILES) | cytotoxicity call
O=C1CO[C@H]2CN(S(=O)(=O)c3ccccc3)C[C@@H]2N1 | inactive
COc1ccc(NC(=O)N(C)C[C@@H]2OCCCC[C@@H](C)Oc3ccc(NC(=O)Nc4ccc5c(c4)OCO5)cc3C(=O)N([C@H](C)CO)C[C@H]2C)cc1 | inactive
C#CCN(C)CCCOc1ccc(Cl)cc1Cl.Cl | inactive
CCCCCCCCCCCCCCCCCC(=O)NCCCCOn1c(CCCC)nc2c(N)nc3ccccc3c21 | inactive
CC(=O)N[C@@H](Cc1ccccc1)C(=O)O | inactive
CC(C)C#Cc1ccc2c(c1)O[C@@H](CN(C)C(=O)Cc1ccccn1)[C@@H](C)CN([C@@H](C)CO)S2(=O)=O | inactive
C[C@@H]1CN([C@@H](C)CO)C(=O)c2cc(NS(=O)(=O)c3ccccc3)ccc2O[C@@H](C)CCCCO[C@@H]1CN(C)S(=O)(=O)c1ccc(Cl)cc1 | inactive
Cc1noc(C)c1S(=O)(=O)N(C)C[C@@H]1OCCCC[C@@H](C)Oc2ccc(NC(=O)Nc3ccc(C(F)(F)F)cc3)cc2C(=O)N([C@H](C)CO)C[C@@H]1C | inactive
C[C@@H]1CN([C@H](C)CO)C(=O)Cc2cc(NC(=O)CCN3CCOCC3)ccc2O[C@H]1CN(C)Cc1ccc2c(c1)OCO2 | inactive
CC(C)C#Cc1ccc2c(c1)O[C@@H](CN(C)C(=O)Cc1ccccn1)[C@H](C)CN([C@@H](C)CO)S2(=O)=O | inactive
O=C(C[C@H]1CC[C@@H]2[C@H](COC[C@H](O)CN2S(=O)(=O)c2ccccc2)O1)N1CCc2ccccc2C1 | inactive
Cc1noc(C)c1S(=O)(=O)Nc1ccc2c(c1)C(=O)N([C@H](C)CO)C[C@H](C)[C@@H](CN(C)CC1CCCCC1)OCCCC[C@H](C)O2 | inactive
C[C@H]1CN([C@@H](C)CO)C(=O)c2cc(C#Cc3ccccc3)cnc2O[C@H]1CN(C)S(=O)(=O)c1ccccc1F | inactive
COc1ccc(NC(=O)Nc2ccc3c(c2)C(=O)N([C@H](C)CO)C[C@H](C)[C@@H](CN(C)S(C)(=O)=O)O3)cc1 | inactive
Cc1ccc(S(=O)(=O)Nc2ccc3c(c2)C(=O)N([C@@H](C)CO)C[C@H](C)[C@H](CN(C)C(=O)Cc2ccccc2)OCCCC[C@@H](C)O3)cc1 | inactive
COc1ccc(CN(C)C[C@@H]2OCCCC[C@@H](C)Oc3ccc(NC(=O)Nc4cccc5ccccc45)cc3C(=O)N([C@@H](C)CO)C[C@H]2C)cc1 | active
CO[C@@H]1CN(C)C(=O)c2cc(NS(=O)(=O)CC(F)(F)F)ccc2OC[C@@H](C)N(Cc2ccccn2)C[C@@H]1C | inactive
C[C@@H]1CN([C@@H](C)CO)C(=O)Cc2cc(NC(=O)Nc3ccc4c(c3)OCO4)ccc2O[C@H]1CN(C)Cc1ccc(Oc2ccccc2)cc1 | inactive
O=C(C1=C[C@@H](c2ccsc2)C[C@@H](OCCCCO)O1)N1CCN(Cc2ccc3c(c2)OCO3)CC1 | inactive
N=C(N)N1CCc2ccccc2C1.O=S(=O)(O)O | inactive
CCOC(=O)CCCCCC(=O)Nc1ccc2c(c1)C(=O)N([C@@H](C)CO)C[C@@H](C)[C@H](CN(C)S(=O)(=O)c1cccs1)OCCCC[C@H](C)O2 | inactive
CC(C)CC#Cc1ccc2c(c1)O[C@H](CN(C)Cc1cncnc1)[C@@H](C)CN([C@@H](C)CO)S2(=O)=O | inactive
CN(C)CCCNC(=O)C[C@@H]1C=C[C@H](NS(=O)(=O)c2ccccc2)[C@@H](CO)O1 | inactive
